Screening results (PubChem)
Fam108B counter: Fam108B inhibition, counter-screen for RBBP9 inhibitors; hit rate 0.33% among 300,000; inhibition, % at 9.51 µM; recombinant Fam108B, FP-Rh probe fluorescence polarization;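 active = inhibition above the screen mean inhibition plus 3 SD, computed separately per campaign, cut at about 18% in these data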;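 also: inhibitors lower polarization as less probe binds the enzyme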
PAFAH1B2 FP inh: PAFAH1B2 (human) inhibition; recombinant PAFAH1B2, FP-rhodamine activity probe, fluorescence polarization; inhibition, % at 3.39 µM; hit rate 1.2% among 340,000; P68402;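 active = inhibition above the mean of all tested compounds plus 3 SD, cut at about 24% in these data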
pPAFAH inh: inhibitors of human plasma PAF acetylhydrolase (pPAFAH) | recombinant pPAFAH, FP-rhodamine probe fluorescence polarization | AID 463082 | inhibition, % at 3.39 µM | hit rate 1.5% among 330,000;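 active = inhibition above the mean inhibition across the screen plus 3 SD, cut at about 25% in these data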;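 also: inhibitors block binding of the rhodamine activity-based probe so polarization drops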
Target sequence (Q13093 whole entry, looked up): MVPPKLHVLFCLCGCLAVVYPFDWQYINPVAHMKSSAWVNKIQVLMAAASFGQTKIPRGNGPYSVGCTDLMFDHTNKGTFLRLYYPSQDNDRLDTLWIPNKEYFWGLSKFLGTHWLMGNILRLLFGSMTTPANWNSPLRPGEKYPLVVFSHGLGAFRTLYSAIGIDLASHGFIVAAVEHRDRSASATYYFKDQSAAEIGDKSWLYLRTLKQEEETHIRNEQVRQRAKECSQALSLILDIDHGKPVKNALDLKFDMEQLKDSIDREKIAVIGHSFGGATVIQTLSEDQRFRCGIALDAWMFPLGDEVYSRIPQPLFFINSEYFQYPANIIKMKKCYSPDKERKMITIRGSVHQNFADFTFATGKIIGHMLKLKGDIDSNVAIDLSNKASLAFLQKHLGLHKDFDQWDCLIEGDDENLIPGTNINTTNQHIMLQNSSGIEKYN
PAFAH1B3 inh: PAFAH1B3 (human) inhibition. inhibition, % at 3.39 µM. recombinant PAFAH1B3, FP-rhodamine probe, fluorescence polarization. hit rate 0.28% among 340,000. Q15102;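 active = inhibition above the screen-wide average of all tested compounds plus 3 SD, cut at about 25% in these data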
PAFAH2 inh: PAFAH2 (human) inhibition | Q99487 | inhibition, % at 3.39 µM | recombinant PAFAH2, FP-rhodamine activity probe, fluorescence polarization | hit rate 0.99% among 340,000;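 active = inhibition above the mean over all tested compounds plus 3 SD, cut at about 30% in these data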;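 also: inhibitors block probe labeling of enzyme so polarization drops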
PME-1 primary: blocks human protein phosphatase methylesterase 1 | recombinant PME-1, FP-Rh probe fluorescence polarization | Q9Y570 | AID 2130 | inhibition, % at 5.9 µM | hit rate 0.53% among 320,000;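 active = inhibition above the campaign mean of all compounds plus 3 SD, cut at about 26% in these data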;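 also: competitive labeling of PME-1 active site by serine hydrolase directed probe; inhibitors block probe labeling so polarization falls and inhibition rises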
PAFAH2 confirm: confirmation of human PAFAH2 inhibitors. shares compounds with PAFAH2 inh. recombinant PAFAH2, FP-rhodamine activity probe, fluorescence polarization. inhibition, % at 3.39 µM. hit rate 65% among 2,300. AID 493030;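 active = mean inhibition over three repeats above a set limit taken from the earlier primary screen, cut at about 30% in these data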;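 also: inhibitor blocks binding of rhodamine activity probe so polarization falls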
Large screens that a line does not name were inactive (follow-up assays come after a bar, where shown). Hits are enriched below; roughly 2.8% of the tested compounds scored in any of these assays.

Cc1ccn(C(=O)c2ccc(NC(=O)C3CCCCC3)cc2)n1	PAFAH2 inh 33.1 | PAFAH2 confirm 45.5
Cc1ccc(C(=O)O/N=C(/c2nonc2N)N(C)C)cc1	PAFAH2 inh 51 | PAFAH2 confirm 41
O=C(COC(=O)c1cccs1)NCCC1=CCCCC1	PAFAH2 inh 55.0 | PAFAH2 confirm 41.0
O=C(COC(=O)C12CC3CC(CC(O)(C3)C1)C2)Nc1ccc(OC(F)F)cc1	PAFAH2 inh 45.2 (no result: Fam108B counter, pPAFAH inh, PME-1 primary) | PAFAH2 confirm inactive
Cc1cc(O)c(/C=N/OCc2ccc(Cl)cc2Cl)c(=O)o1	PAFAH2 inh 85.0 | PAFAH2 confirm 77.0
Cc1ccc2nc(-c3ccc(-c4cccc(Cl)c4)cc3)c(NCc3ccccc3)n2c1	none
COc1ccccc1NS(=O)(=O)c1cccc(C(=O)NNC(=O)C(C)NC(=O)c2ccco2)c1 (centres undefined)	none (no result: Fam108B counter, PME-1 primary)
Cc1cc(=O)oc2c3c(cc(OCC(=O)NCC(=O)N[C@H](C(=O)O)C(C)C)c12)OC(C)(C)CC3	none
O=C(COC(=O)c1ccc(Cl)cc1)NC1CCCCCC1	PAFAH2 inh 78.0 (no result: Fam108B counter) | PAFAH2 confirm 78.8
O=C(NC(=S)NNC(=O)c1ccccc1O)c1ccccc1	PAFAH2 inh 31.3 | PAFAH2 confirm inactive
O=C(COC(=O)C12CC3CC(CC(C3)C1)C2)Nc1ccc(OC(F)F)cc1	PAFAH2 inh 66.9 | PAFAH2 confirm 49.0
O=c1oc(-c2ccco2)nc2c1cnn2-c1ccccc1	PAFAH2 inh 85.4 | PAFAH2 confirm 59.3
COc1ccccc1CNC(=O)[C@@H]1CCCN1S(=O)(=O)c1ccccc1F	none
Cc1cc(C(=O)COC(=O)c2ccc(O)cc2)c(C)n1CC(F)(F)F	PAFAH2 inh 31.4 (no result: Fam108B counter) | PAFAH2 confirm inactive
CC(NC(=O)COC(=O)c1ccccc1O)C1CC2CCC1C2 (centres undefined)	none (no result: Fam108B counter, PME-1 primary)
COc1ccc(Cl)cc1N=Cc1c(O)cc(C)oc1=O	none
O=C(COC(=O)c1ccc(CNS(=O)(=O)c2ccc(F)c(Cl)c2)cc1)NCC1CCCCC1	PAFAH2 inh 58.6 | PAFAH2 confirm 65.6
Oc1ccc(N=Nc2ccccc2)o1	none
O=C(c1cc(Cl)nc2ccccc12)N1CCc2ccccc2C1	none
COc1ccc(-c2oc3cc(OC(C)=O)cc(OC(C)=O)c3c(=O)c2OC)cc1	none (no result: Fam108B counter, pPAFAH inh, PME-1 primary)
COc1ccc(C(=O)OCC(=O)NC2CC2)cc1OC	PAFAH2 inh 66.6 (no result: Fam108B counter) | PAFAH2 confirm 55.1
CC(NC(=O)c1ccc([N+](=O)[O-])o1)C1CC2CCC1C2 (centres undefined)	none (no result: Fam108B counter, PME-1 primary)
CC(=O)c1ccc(N2CCN(CC(=O)N(C3CC3)C3CCS(=O)(=O)C3)CC2)c(F)c1 (centres undefined)	none (no result: Fam108B counter)
COC(=O)[C@H](C)NC(=O)Nc1ccc(S(N)(=O)=O)cc1	none
COc1ccc2nccc(C(N)=O)c2c1	none
CC(=O)c1ccc(OCc2cc(C(=O)NC3CCCCC3)no2)cc1	none
COc1ccccc1C/C(N)=N/OC(=O)/C=C/c1ccccc1	PAFAH2 inh 69 | PAFAH2 confirm 72
O=C(COC(=O)c1ccc(O)cc1)Nc1cccc(S(=O)(=O)NC2=NCCCCC2)c1	PAFAH2 inh 39.2 | PAFAH2 confirm 42.6
COc1cccc(NC(=O)CN(C)S(=O)(=O)/C=C/c2ccccc2)c1	none (no result: Fam108B counter)
COc1ccc(N2C(=O)C3[C@@H](C2=O)C2(Cl)C(Cl)=C(Cl)C3(Cl)C2(OC)OC)cc1 (some centres undefined)	PAFAH2 inh 32.6 | PAFAH2 confirm 31.3
CC1CC(C)CN(C(=O)C2CCC(CNS(=O)(=O)c3ccccc3)CC2)C1 (centres undefined)	none
O=C(COC(=O)/C=C/c1cccc(Br)c1)NC1CC1	PAFAH2 inh 31.9 (no result: Fam108B counter) | PAFAH2 confirm inactive
CC(NC(=S)NC1CCC(C(C)(C)C)CC1)c1ccccc1 (centres undefined)	none (no result: Fam108B counter, pPAFAH inh, PME-1 primary)
Cc1ccc(C(=O)OCC(=O)Nc2ccccc2C(F)(F)F)cc1S(=O)(=O)N1CCCCC1	none (no result: Fam108B counter, pPAFAH inh, PME-1 primary)
